Assay outcomes: PubChem BioAssay, National Center for Advancing Translational Sciences (NCATS)
Hits are enriched below; roughly 9% of the tested compounds scored in any of these assays.
12-LOX inh: ALOX12 (human) lipoxygenase inhibition. 580,000 tested, 1.1% active. purified 12hLO, xylenol orange hydroperoxide absorbance. P18054. Potency, µM (top dose mostly 108 µM), inactives show at the highest dose activity change, negative = inhibition, most hits filed as inhibitors; note: % is set by controls: 0 for no effect and ±100 for the full control effect
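Purified human 12hLO at 150 nM in 25 mM Hepes, 0.01% Triton X-100, pH 7.0, preincubated 15 min at room temperature with compound. Reaction started with 40 uM arachidonic acid, 30 min at room temperature. Hydroperoxide measured by Fe-xylenol orange, 573/405 nm absorbance ratio.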
JMJD2A Tudor: blocks the human JMJD2A Tudor domain. O75164. AlphaScreen JMJD2A-Tudor / H3K4me3 peptide binding. Potency, µM (highest dose often 114 µM), for the others: at the top dose activity change, negative = inhibition, usual class: inhibitors. 390,000 tested, 4.4% active; note: % is set by controls: 0 for no effect and ±100 for the full control effect; nearly all actives have a fitted effect of over 50% in size
G9a block: inhibitors of human histone lysine methyltransferase G9a | Q96KQ7 | Potency, µM (doses to about 102 µM), without a hit: top-dose activity, negative = inhibition, usual class: inhibitors | G9a H3K9 monomethylation, AlphaScreen, 2 h | 350,000 tested, 8.8% active | AID 504332; note: % is set by controls: 0 for no effect and ±100 for the full control effect; nearly all actives have a fitted effect of over 75% in size
Target sequence (Q96KQ7 913-1193 limits assumed): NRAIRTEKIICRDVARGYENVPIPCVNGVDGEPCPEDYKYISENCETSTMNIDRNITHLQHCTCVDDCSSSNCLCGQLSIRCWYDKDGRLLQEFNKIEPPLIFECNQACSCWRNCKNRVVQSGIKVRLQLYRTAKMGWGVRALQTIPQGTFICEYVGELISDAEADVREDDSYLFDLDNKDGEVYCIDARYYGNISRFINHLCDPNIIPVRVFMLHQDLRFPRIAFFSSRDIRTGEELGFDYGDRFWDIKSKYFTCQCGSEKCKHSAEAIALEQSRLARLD
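G9a (20 nM) was preincubated 15 min with compound, then reacted 2 h at room temperature with 500 nM biotin-H3K9 peptide and 20 µM SAM. Monomethyl-H3K9 detected by AlphaScreen using anti-H3K9me1 antibody.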
HP1b binding inh: inhibitors of HP1-beta chromodomain binding to methylated histone tails; P83916; AlphaScreen HP1-beta / biotin-H3K9me3 peptide binding; Potency, µM (highest dose often 114 µM), for inactives: at the top dose activity change, negative = inhibition, actives largely listed as inhibitors; 390,000 tested, 0.56% active; AID 540317; note: nearly all actives have a fitted effect of over 70% in size
Target sequence (P83916 whole entry, looked up): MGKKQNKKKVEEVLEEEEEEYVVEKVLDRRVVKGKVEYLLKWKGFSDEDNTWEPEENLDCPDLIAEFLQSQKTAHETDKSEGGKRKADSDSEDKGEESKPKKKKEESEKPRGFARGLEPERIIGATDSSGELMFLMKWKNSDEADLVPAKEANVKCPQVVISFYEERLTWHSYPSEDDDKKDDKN
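Compound inhibition of the preformed complex between 50 nM HP1-beta and 50 nM biotinylated H3K9me3 peptide was read by AlphaScreen. Buffer was PBS pH 7.4 with 0.01% Tween-20. Incubations ran 30 min at room temperature, with 10 ug/mL donor/acceptor beads.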
PLK1 PBD inh: blocks phosphopeptide binding to human PLK1 polo-box domain; P53350; Plk1 PBD binding of FITC phosphopeptide, fluorescence polarization; Potency, µM, inactives show max response, negative = inhibition, hits mostly inhibitors; 360,000 tested, 2.8% active; AID 720504; note: series mostly up to about 57 µM; % is set by controls: 0 for no effect and ±100 for the full control effect; nearly all actives have a fitted effect of over 65% in size
BAZ2B inh: blocks human BAZ2B; Q9UIF8; AlphaScreen BAZ2B-H3K14Ac peptide displacement; Potency, µM (top dose mostly 114 µM), for the others: at the highest dose activity change, negative = inhibition, most hits filed as inhibitors; 360,000 tested, 4.4% active; AID 504333; note: % is set by controls: 0 for no effect and ±100 for the full control effect; nearly all actives have a fitted effect of over 60% in size
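In this displacement format the biotinylated H3(5-23) peptide acetylated at Lys14 serves as ligand at 50 nM, with BAZ2B at 50 nM in PBS pH 7.4 containing 0.01% Tween-20. Donor and acceptor beads are 10 ug/mL final.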
* marks the source's active call; other numbers are inactive results; i = inactive; u = inconclusive; x = not tested or not shown; [ ] = another dose, or the depositor's remark. Calls come from the whole dose curve; as a rule, active = well fitted curve in the direction sought with a large enough effect; inconclusive = small, poorly fitted or top-dose-only effect, or another doubt; inactive = no such curve, though single readings can be large; an effect the other way counts as inactive or inconclusive. Potency is the fitted concentration of half-maximal effect.

SMILES	12-LOX inh	JMJD2A Tudor	G9a block	HP1b binding inh	PLK1 PBD inh	BAZ2B inh
COc1ccc(/C=N/S(=O)(=O)c2cccs2)cc1	2.3%	10.5%	-2.3%[59 µM]	16.4%	-4.9%	4.8%
CCn1cnc2cc(NCc3ccc(OC)cc3)ccc21	-24.0%	-35.1%	8.91µM*	2.1%	1.1%	u
CCc1nnc(NS(=O)(=O)c2ccc(NC(=O)COc3ccc4ccccc4c3)cc2)s1	-4.5%	1.0%	-30.1%	33.6%	-2.6%	u
O=C(O)c1cc(C(=O)O)cc(-c2ccc(/C=c3/sc4nc5ccccc5n4c3=O)o2)c1	x	22.4µM*	2µM*	15.8µM*	-14.9%	20µM*
COc1cc(C#Cc2c(-c3cncn3C)n(C)c3ccc(-c4cnc(OC)nc4)cc23)cc(OC)c1	4.9%	u	6.5%[0.501 µM]	6.7%	-9.7%	50.1µM*
NC(=O)C1CCN(CC(=O)Nc2cc(S(=O)(=O)N3CCOCC3)ccc2N2CCCC2)CC1	1.4%	-7.4%	20µM*	19.7%	-13.6%	-1.4%
CCN(CC)c1ccc(N2C(=O)CSC2=S)cc1	i	50.1µM*	4.5%	u	-10.8%	-3.8%
COc1ccccc1NC(=O)C1CCCN(S(=O)(=O)c2cccc3nsnc23)C1 (configuration not stated)	-7.5%	-29.2%	-19.5%	18.8%	-16.9%	-0.2%
N#CC1=C(N)N(c2c(F)cccc2F)C2=C(C(=O)CCC2)C1c1ccc(F)cc1 (configuration not stated)	-12.0%	x	x	x	x	x
NCCSc1c(-c2ccc(Cl)cc2)[nH]c2ccccc12	-15.8%	-30.9%	-26.9%	9.6%	-6.8%	-34.0%
Oc1c(C(c2ccccc2)N2CCOCC2)ccc2ccccc12 (configuration not stated)	u	10µM*	x	14.1µM*	1.19µM*	x
O=[N+]([O-])c1cccc(OCCCN2CCC(Cc3ccccc3)CC2)c1	0.501µM*	79.4µM*	x	-14.8%	3.2%	x
Cc1ccnc(SCC(=O)Nc2sccc2C#N)n1	-1.6%	-34.0%	-31.9%	27.7%	-12.7%	50.1µM*
COc1ccc(/C=C2\SC(N)=NC2=O)cc1Br	i	-35.0%	x	16.8%	-20.9%	u
COc1cc2c(-c3ccc4cc[nH]c4c3)c(-c3ccsc3)oc(=O)c2cc1OC	-18.1%	-22.8%	4.9%[0.501 µM]	25.5%	-1.0%	-21.7%
CC(C)NC(=O)N(Cc1cccnc1)C1CNC1	22.8%	x	x	x	x	x
COc1cc(NS(=O)(=O)c2ccc(NC(C)=O)cc2)ncn1	-1.5%	-25.5%	u	4.6%	-7.7%	-1.9%
CCC(c1ccccc1)c1nc(-c2cccnc2)no1 (configuration not stated)	-7.5%	13.6%	10.7%[59 µM]	38.3%	-2.8%	-3.4%
CN1C(=O)c2ccccc2Sc2ccc(C(=O)O)cc21	-6.3%	2.4%	12.8%	21.3%	3.5%	7.8%
COc1ccc(CCNC(=O)C2CCCN2C(=O)Nc2ccc(Cl)cc2)cc1OC (configuration not stated)	28.9%	-18.4%	-4.9%	9.4%	3.9%	-22.8%
CCOC(=O)c1scc(-c2ccccc2)c1S(=O)(=O)Nc1cc(Cl)c(OC)cc1OC	u	-23.7%	10µM*	u	x	u
CC(=O)N1CCOc2ccc(S(=O)(=O)Nc3cccc(C)n3)cc21	-18.7%	-22.6%	-13.7%	2.4%	42.3µM*	2.2%
Cc1ccc(/C=C/c2nc3ccccc3[nH]2)o1	u	50.1µM*	11.2µM*	u	26.7µM*	-34.0%
COc1ccc(/C=N/NC(=O)Cn2nc(C)c([N+](=O)[O-])c2C)cc1	3.4%	79.4µM*	13.3%[59 µM]	10.7%	29.9µM*	-2.5%
Cc1nc2nc(SCC(=O)NCCCN3CCCCCC3)nn2c(C)c1Cc1ccccc1Cl	0.1%	u	79.4µM*	17.1%	-14.4%	-28.5%
SMILES	12-LOX inh	JMJD2A Tudor	G9a block	HP1b binding inh	PLK1 PBD inh	BAZ2B inh
CCc1ccc(OCc2nnc(SCC(=O)NC3CCCCC3)o2)cc1	-2.9%	-7.4%	24.5%	3.3%	-1.3%	4.1%
COc1cc(C(=O)NCC(=O)N/N=C/c2ccco2)cc(OC)c1OC	12.9%	-6.0%	13.7%	28.1%	-3.9%	-9.3%
CC(C)(C)C(=O)[C@@H]1[C@@H]2C(=O)N(c3ccc4c(c3)OCCO4)C(=O)[C@@H]2C2c3ccccc3C=CN21 (some centres not stated)	x	u	8.91µM*	u	10.6µM*	u
Cc1ccc(S(=O)(=O)N2CC(O)C[C@H]2C(=O)OCC(=O)Nc2ccc(N3CCCCC3)cc2)cc1C (some centres not stated)	-29.1%	44.7µM*	6.31µM*	u	-8.8%	39.8µM*
Cc1ccc(CCNC(=O)c2noc(-c3ccc(C)cc3)n2)cc1	30.2%	x	x	x	x	x
COC(=O)CN1C(=S)N(c2ccc(F)cc2)C(=O)C1CC(=O)Nc1ccc(F)cc1 (configuration not stated)	u	-16.9%	-45.4%[59 µM]	-19.1%	-23.4%	-12.9%
CN(C)C[C@@H]1CN(C2CCOCC2)C[C@H]1NC(=O)c1cc2ccccc2[nH]1	6.6%	x	x	x	x	x
Cc1nn(-c2cccc(Cl)c2)c2c1C(c1cccnc1)C(C#N)=C(N)O2 (configuration not stated)	-6.5%	u	44.7µM*	-14.9%	u	50.1µM*
CN=c1scc(-c2cccs2)n1/N=C/c1ccc(O)c(O)c1O	u	25.1µM*	7.94µM*	5.01µM*	6.7µM*	25.1µM*
COc1ccc(NCc2ccc([N+](=O)[O-])s2)c(OC)c1	u	39.8µM*	10µM*	17.8µM*	-15.8%	31.6µM*
Cc1ccc(-n2c(=O)c3ccc(C(=O)NCc4ccco4)cc3n(Cc3ccccc3Cl)c2=O)cc1	-25.2%	-9.7%	1.58µM*	24.9%	x	x
COc1ccccc1N1CCN(C(=O)COc2cc(C)cc3oc(=O)cc(C)c23)CC1	10.1%	u	-4.8%	8.8%	15µM*	-13.2%
CCN1C(=O)/C(=C/c2nc3ccccc3c(=O)[nH]2)c2ccccc21	-3.5%	-8.2%	-1.7%[59 µM]	13.1%	-1.9%	-29.4%
Cc1cccc(C(=O)NCC(=O)NC(C)c2ccc(-n3ccnc3)cc2)c1 (configuration not stated)	17.9%	-13.8%	1.5%	21.0%	-3.3%	-18.7%
S=C1NC2(CCCCCC2)NN1c1ccccc1	1.41µM*	x	x	x	x	x
O=C(CN1CCN(c2ccccn2)CC1)Nc1cccc(Br)c1	-29.5%	-22.0%	44.7µM*	53.5%	-6.6%	-19.2%
COC(=O)C1(O)CC(c2ccccc2)C(C(=O)c2ccccc2)N1c1ccc(Cl)cc1 (configuration not stated)	-27.1%	x	x	x	x	x
COc1ccc(-c2cc(-c3ccc(OC)cc3)c(C#N)c(SC)n2)cc1	11.6%	27.8%	-4.5%[59 µM]	24.9%	-15.1%	10.0%
COCCn1c(=O)[nH]c2cc(C(=O)Nc3cc(OC)c(OC)c(OC)c3)ccc2c1=O	-9.3%	-15.7%	18.7%	-20.9%	-5.3%	-2.9%
COc1ccccc1NS(=O)(=O)c1ccc(Cl)c(NC(=S)NC(=O)C2CCCC2)c1	u	-29.1%	10.9%[59 µM]	1.6%	-7.5%	-30.5%
O=C(N/N=C/c1cccn1-c1ccc([N+](=O)[O-])cc1)C(O)c1ccccc1 (configuration not stated)	-6.3%	u	44.7µM*	-14.0%	-7.8%	u
COc1ccc(C(=O)N2CCn3c(nnc3-c3ccc(Cl)cc3)C2)cc1	-23.8%	x	x	x	x	x
C[C@@H](O)[C@@H]1NC(=O)c2cc([N+](=O)[O-])cc(I)c2NCC[C@@H](C(N)=O)NC(=O)CNC1=O	u	-21.1%	50.1µM*	25.0%	-20.4%	-4.5%
